Screen size: about 2,100 compounds; about 300 (14%) were called active. Roughly 2% stayed inconclusive and do not appear here.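 Rule for the calls: active = every replicate test run called active, with the signal falling and half-maximal concentration within twice the top valid dose; inconclusive = the replicate test runs disagree in their calls; inactive = every test run inactive, including effects in the opposite direction.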 A selection follows. Results with a measured potency or affinity are listed apart.
experiment: reduced cellular PGC1a acetyl-lysine signal – cell-based, cherry-picked samples, dose response (AID 720514); details: U2OS PGC1a acetylation, AlphaLISA, overnight; series mostly up to 19.5 µM; activity change, negative = inhibition: at the top concentration;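 note: 0% = neutral control wells and -100% = positive control wells; actives lower the acetylation signal so they count as inhibitors of PGC1a acetylation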

Activity change, negative = inhibition, inactive:
Cc1csc(NC(=O)CSc2nsc(SCC(=O)Nc3nc(C)cs3)c2C#N)n1 75%
CN1CCN(c2ccc(CNC(=O)c3ccc(-c4ccnn4C)c4ccoc34)cc2)CC1 66.9%
COc1cc(CN2CCCC(CO)(Cc3cccc(Cl)c3)C2)cc2c1OCO2 (stereo not given) 61.2%
CCOc1ccc(N(C)S(=O)(=O)c2cc(-c3cc(C)no3)ccc2C(C)C)cc1 144%
C[C@@H]1CN([C@@H](C)CO)C(=O)c2c(c3ccccc3n2C)-c2ccccc2CO[C@@H]1CN(C)C(=O)Nc1ccc2c(c1)OCO2 163% [at 21 µM]
COC(=O)c1cc(S(=O)(=O)N2CCN(c3ccc(C(C)=O)cc3)CC2)c[nH]1 112%
CCC(=O)N(CC)c1nc(-c2ccc(OC)cc2)cs1 58.5%
CSc1nc(NCc2ccco2)c2ccccc2n1 41.5%
Cc1ccc2oc(-c3ccc(NC(=O)c4cccnc4)cc3)nc2c1 276%
CC(C)CCNc1nc(N2CCCC2)c2c(c1C#N)CCN(C)C2 68.1% [at 10 µM]
COc1ccccc1CN1CCCC(C(=O)N(C)Cc2ccccc2)C1 (stereo not given) 56.3% [at 10 µM]
COc1ccc(CCC(=O)NCCS(=O)(=O)N2CCN(c3ccccc3)CC2)cc1 49.9%
OC(c1ccccc1)(C1CCCCC1)C(CN1CCOCC1)c1ccccc1 (stereo not given) 75.2% [at 10 µM]
CC/C(=C(\c1ccc(O)cc1)c1ccc(OCCN(C)C)cc1)c1ccccc1 137% [at 10 µM]
CCN1CCN(C(=O)c2ccc3c(=O)n(CCC4=CCCCC4)c(=O)[nH]c3c2)CC1 90.2%
O=[N+]([O-])c1ccc(N2CCN(CC3CCCCC3)CC2)cc1 41.3%
c1ccc(CN2OCC3Cn4c(nc5ccccc54)C32)cc1 (stereo not given) 31.5%
c1ccc(C(c2nnnn2Cc2cccs2)N2CCN(C3CCCC3)CC2)cc1 (stereo not given) 49.8%
c1ccc(Cn2nnnc2C(c2cccs2)N2CCCCCC2)cc1 (stereo not given) 44.4%
COc1ccc(C(c2nnnn2C2CCCC2)N2CCC(C)CC2)c(OC)c1 (stereo not given) 74.1%
CC(C)C(c1nnnn1Cc1ccccc1)N(Cc1ccco1)Cc1cccs1 (stereo not given) 141%
COc1ccc(-n2nnnc2CNC(=O)c2ccc3ccccc3c2)cc1 48.8% [at 10 µM]
COc1cccc(CN2C[C@@H]3N[C@H](C2)C3c2ccc(-c3ccccc3F)cc2)c1 (stereo not given in full) 46.1%
CCOC(=O)Cn1cnc2scc(-c3ccccc3)c2c1=O 18%
O=C(Cc1ccccc1)Nc1nc(-c2ccc(F)c(F)c2)cs1 75%
Cc1cccc(-c2ccc(C3[C@@H]4CN(C(=O)C5CCCCC5)C[C@H]3N4)cc2)c1 (stereo not given in full) 58.1% [at 10 µM]
COc1cccc(-c2ccc(C3[C@@H]4CN(Cc5ccccn5)C[C@H]3N4)cc2)c1 (stereo not given in full) 59.2%
COc1cccc(CN2C[C@@H]3N[C@H](C2)C3c2ccc(-c3cccc(C#N)c3)cc2)c1 (stereo not given in full) 79.6%
COc1ccccc1CN1C[C@@H]2N[C@H](C1)C2c1ccc(-c2ccccc2OC)cc1 (stereo not given in full) 40.7% [at 21 µM]
COc1cccc(C(=O)c2c[nH]c(C(=O)NCc3cccnc3)c2)c1 269%
CCN(CC)S(=O)(=O)c1c(Br)cc(C)cc1Br 56.1%
CCN(CC)c1ccc(N)cc1S(=O)(=O)Nc1ccccc1OC 63.3%
O=C(C(Cc1ccccc1)n1cccc1)N1CCN(c2ccccc2)CC1 (stereo not given) 156%
O=C(c1ccccc1)c1nn(-c2ccc(Cl)cc2)c(=O)cc1C(F)(F)F 57% [at 10 µM]
CCn1c(=S)[nH]c2cc(S(=O)(=O)N3CCCCC3)ccc21 144%
C[C@@H]1CN([C@H](C)CO)C(=O)c2cccc(NC(=O)c3ccc(-c4nccs4)cc3)c2O[C@@H]1CN(C)Cc1ccc(C(=O)Nc2ccccc2N)cc1 114%
CC(C)C#Cc1ccc([C@@H]2[C@H](CO)N3C(=O)CN(C(=O)NC4CCCC4)C[C@@H]23)cc1 23.8%
CC1(C)OC(C)(C)/C(=C\c2ccc(OCC(N)=O)cc2)C1=O 57% [at 10 µM]
COc1ccc(S(=O)(=O)N(Cc2ccccc2)Cc2nc(-c3ccccc3)no2)cc1 68.8%
Cc1c(OCc2ccc(C(=O)O)cc2)ccc2c(-c3ccccc3)cc(=O)oc12 43.5%
C[C@@H]1CN([C@H](C)CO)C(=O)c2cc(N(C)C)ccc2O[C@@H](C)CCCCO[C@H]1CN(C)C(=O)Nc1ccccc1 69%
C[C@H](CO)N1C[C@H](C)[C@@H](CN(C)S(=O)(=O)c2ccccc2)OCCCC[C@H](C)Oc2ccc(NC(=O)Nc3cccc4ccccc34)cc2C1=O 48.3% [at 21 µM]
CC(C)NC(=O)N(C)C[C@H]1OCCCC[C@@H](C)Oc2ccc(NC(=O)Cc3ccccc3)cc2C(=O)N([C@@H](C)CO)C[C@H]1C 45.8%
CC(C)NC(=O)Nc1ccc2c(c1)C(=O)N([C@@H](C)CO)C[C@@H](C)[C@@H](CN(C)S(=O)(=O)c1ccccc1)OCCCC[C@H](C)O2 43.1%
COCCOC(=O)N1C(=O)[C@@]2(c3ccccc31)[C@H](c1ccccc1OCCO)N1[C@H](c3ccccc3)[C@H](c3ccccc3)OC(=O)[C@H]1[C@@H]2C(=O)N1CCCCCCC1 29.6%
c1ccc(-c2c(-c3ccccc3)n(Cc3ccco3)c3ncnc(NCCCn4ccnc4)c23)cc1 228%
C=CCn1c(SCC(=O)NC(=O)NCc2ccco2)nc2sc(CC)cc2c1=O 35.5%
O=C(CSc1nc2c(sc3ccccc32)c(=O)n1CCc1ccccc1)NCc1ccco1 44.7%
CCOC(=O)c1ccc(NC(=O)Nc2ccc(F)cc2)cc1 34.3%
CC(=O)Nc1ccc(Nc2ncnc3c2cnn3-c2ccc(C)cc2C)cc1 105%
Cc1cc(Nc2cccc(Cl)c2)c2ccccc2n1 75.5%
Cc1cc(C)c(S(=O)(=O)Nc2ccccc2-c2ccccc2)c(C)c1 96.5%
COc1ccccc1-c1ccc2c(c1)O[C@@H](CN(C)Cc1ccc3c(c1)OCO3)[C@@H](C)CN([C@@H](C)CO)S2(=O)=O 65.4%
COC(=O)c1ccc(NC(=O)C23CC4CC(C2)CC(n2cnc(Cl)n2)(C4)C3)cc1 81.3%
CCOc1ccc(S(=O)(=O)N2c3ccccc3CC2C)cc1 (stereo not given) 52.3%
CCOc1ccc(N2C(=O)CC(Cc3ccc(Br)cc3)C2=O)cc1 (stereo not given) 46.2%
CCCCN=C1NC(=O)C(CC(=O)Nc2ccc(Cl)cc2)S1 (stereo not given) 77.7%
O=C(Cc1ccccc1)N1CCN(C(=O)c2cccs2)CC1 74.4%
CCN1CCN(c2ncc(C(=O)Nc3cc(Cl)ccc3OC)c3ccccc23)CC1 52.8% [at 10 µM]
CCN1CCN(c2cc(C)c3cc(NC(=O)c4ccc(Br)o4)ccc3n2)CC1 39.5%
